# Data: PubChem BioAssay AID463173 (ICCB-Longwood Screening Facility, Harvard Medical School, 2010)
# Among all 52,000 compounds or so, about 4,300 (8.3%) were called active. No stated cut-off is given here; in the data, active means survival mostly below about 52% (no sharp cut-off); inactive means mostly above about 56%. For the sample, actives were picked, then their nearest neighbours and some compounds at random.
# System: DeltatarO mutant
# Assay: S. aureus survival, RN4220 and DeltatarO strains – OD600, teichoic acid synthesis inhibitors, primary screen (AID 463173)
# Conditions: S. aureus RN4220 wild type/DeltatarO growth, OD600, 18 h, stronger effect = lower value, screened at 18.75 µg/mL (by protocol)
row,Compound,survival
1,Cc1ccc(Cl)cc1N1CCN(C(=O)Cn2nc(C)c3sc4ccccc4c3c2=O)CC1,57% (inactive)
2,COC(=O)CC1Oc2ccc(F)cc2-n2cc(-c3ccc(C)cc3)nc21 (stereo not given),91% (inactive)
3,COc1ccc(N2CCN(c3ncnc4c3nc3n4CCCCC3)CC2)cc1,100% (inactive)
4,COC(=O)c1ccccc1NC(=O)C1=C(C)C(=O)OC12CCCCCC2,84% (inactive)
5,COc1ccc(-c2cn3c(n2)sc2cc(C(=O)Nc4ccc(F)cc4Cl)ccc23)cc1,61% (inactive)
6,Cc1ccc(-n2ncc(C(=O)NCCN3CCOCC3)c2C2CCN(C(=O)OC(C)(C)C)CC2)c(C)c1,37% (active)
7,CCC(=O)N1CCc2cc(Br)cc(S(=O)(=O)CCC(=O)NCCc3ccccc3Cl)c21,72% (inactive)
8,O=C(c1ccc(CSc2nc3ccncc3n2Cc2ccccc2)cc1)N1CCCCCC1,70% (inactive)
9,Cc1ccc(S(=O)(=O)Nc2cc3c(cc2N2CCOCC2)n(C)c(=O)n3C)cc1,90% (inactive)
10,Cc1cccc(Cn2cc(S(=O)(=O)c3cccc(Cl)c3)c(=O)c3cc(F)c(N4CCOCC4)cc32)c1,85% (inactive)
11,Cc1cc(C)cc(OCCn2c(C3CC(=O)N(c4ccccc4Cl)C3)nc3ccccc32)c1 (stereo not given),85% (inactive)
12,COc1ccc(CN(CCC(c2ccc3c(c2)OCO3)c2ccccc2OC)C(C)=O)cc1 (stereo not given),19% (active)
13,CC1CCN(c2nc3c(S(=O)(=O)c4ccccc4)nnn3c3ccc(Cl)cc23)CC1,69% (inactive)
14,COc1ccc(NC(=O)CCn2c(=O)c3cccn3c3cccnc32)cc1Cl,85% (inactive)
15,O=C(CSc1nc(-c2cccc(F)c2)[nH]c1-c1ccccc1)Nc1ccc2c(c1)OCO2,32% (active)
16,CCCSc1ncc(Cl)c(C(=O)Nc2ccc(OC)cc2OC)n1,46% (active)
17,Cc1ccc(C(=O)c2cn(Cc3ccc(F)cc3)c3nc(C)ccc3c2=O)cc1,85% (inactive)
18,Cc1ccc(C)c(N2CCN(S(=O)(=O)c3ccc4c(c3)n(C)c(=O)c(=O)n4C)CC2)c1,76% (inactive)
19,Cc1ccc(NS(=O)(=O)c2ccc3nc(-c4ccccc4)[nH]c3c2)cc1Cl,6% (active)
20,Cc1ccc2c(CC(=O)Nc3cccc(C(F)(F)F)c3)coc2c1,1% (active)
21,Cc1ccc(NC(=O)N2CCN(c3cc(-c4noc(C)n4)ccc3C)CC2)c(F)c1,-5% (active)
22,CCOC(=O)CSc1nnc(COc2cccc(C)c2)o1,42% (active)
23,Nc1cccc(C(=O)NC23CC4CC(CC(C4)C2)C3)c1,95% (inactive)

row,Compound,survival
1,CCOc1ccc(C(=O)NC2CCN(C(=O)NCc3ccccc3)CC2)cc1,84% (inactive)
2,CCCc1cc(=O)[nH]c(Nc2cc(C)cc(C)c2)n1,108% (inactive)
3,COc1ccccc1N1CCN(C(=O)c2cc3c(=O)n(Cc4ccco4)ccc3nc2C)CC1,80% (inactive)
4,CCN(CC)CCCNc1nc(C)nc2c1nnn2Cc1ccccc1,94% (inactive)
5,CCc1ccc(NC(=O)CSc2nc3nccnc3c(=O)n2CCc2c[nH]c3ccccc23)cc1,88% (inactive)
6,CC(=O)N1CCc2cc(Br)cc(S(=O)(=O)CCC(=O)NCCc3ccc(Cl)cc3)c21,44% (active)
7,COc1ccc(Cn2cc(C(=O)c3ccc(C)cc3)c(=O)c3cc(OC)c(OC)cc32)cc1,93% (inactive)
8,Cc1ccc(-n2ncc3c(N4CCN(C)CC4)ncnc32)cc1C,89% (inactive)
9,CCC(CO)Nc1ncnc2c1cnn2-c1ccc(C)cc1 (stereo not given),-5% (active)
10,CCNC(=S)N1CCC(NC(=O)C23CC4CC(CC(C4)C2)C3)CC1,80% (inactive)
11,CCOC(=O)C1=C(CN2CCC(C(=O)OCC)CC2)NC(=O)NC1c1ccc(Cl)cc1 (stereo not given),111% (inactive)
12,Cn1c(/C(C#N)=C/C2CC=CCC2)nc2ccccc21 (stereo not given),78% (inactive)
13,CCOC(=O)c1cc(-c2ccc(F)cc2)n(CC(=O)NCc2ccc(OC)cc2)c1C,75% (inactive)
14,COc1cc(NC(=O)Cn2ccn(-c3cc(C)cc(C)c3)c(=O)c2=O)cc(OC)c1,71% (inactive)
15,CCn1c(=O)cc(OCC(=O)Nc2cc(OC)c(OC)c(OC)c2)c2ccccc21,47% (inactive)
16,CCOC(=O)c1c(-c2ccccc2)csc1NC(=O)c1cc(-c2ccc(F)cc2)on1,66% (inactive)
17,COc1ccc(Cl)cc1NC(=O)CSC1=Nc2ccccc2C2=NC(CC(=O)NCc3ccc4c(c3)OCO4)C(=O)N12 (stereo not given),87% (inactive)
18,CCOCCc1nn2c(=O)cc(COC(=O)c3ccc(NC(=O)C(C)(C)C)cc3)nc2s1,83% (inactive)
19,COc1ccc(C(=O)NCc2nc(-c3cccc(C)c3)no2)cc1OC,98% (inactive)
20,COc1ccc2oc(-c3ccc(C)c(NC(=O)c4ccc(-c5ccccc5[N+](=O)[O-])o4)c3)nc2c1,42% (active)
21,CNC(=O)c1c(NC(=O)c2ccc(S(=O)(=O)N3CCC(C)CC3)cc2)sc2c1CCC2,131% (inactive)
22,COc1ccc(CCCN=C(N)N)cc1Cl,105% (inactive)
23,CC(C)OCCCn1c(=O)c2ccccc2n2c(-c3ccc(F)cc3)nnc12,98% (inactive)

row,Compound,survival
1,c1ccc2c(c1)n1cnnc1c1nncn21,85% (inactive)
2,CC(CNC(=O)CCc1cn(Cc2ccccc2Cl)c2ccccc12)c1ccccc1 (stereo not given),66% (inactive)
3,Cc1ccc(-c2c(C(=O)NCCc3ccccc3)oc(=O)c3ccccc23)cc1,91% (inactive)
4,COc1ccccc1-c1cc(C(F)(F)F)nc(S(=O)(=O)CCCC(=O)Nc2cc(C)ccc2O)n1,47% (active)
5,COc1ccc(C)cc1NC(=O)CSc1nc(=O)n(Cc2ccco2)c2c1CCC2,116% (inactive)
6,O=C1C(=O)N(C2CCN(C(=O)c3ccc(Cl)cc3)CC2)CCN1Cc1ccc(F)cc1,78% (inactive)
7,CCN(CC)C(=O)Cn1nnc2sc(-c3ccccc3)cc2c1=O,56% (inactive)
8,Cc1ccc(S(=O)(=O)Nc2nc3c(s2)C(=O)CC(C)(C)C3)cc1,91% (inactive)
9,Cc1ccccc1C(=O)N1CCC(C(=O)Nc2ccc(F)cc2F)CC1,67% (inactive)
10,CCc1ccc(NC(=O)Cn2ccn(-c3cccc(Cl)c3)c(=O)c2=O)cc1,61% (inactive)
11,CCCCNC(=O)c1cc2c(=O)n3cccc(C)c3nc2s1,150% (inactive)
12,COc1cc(Nc2nc(SCc3ccccc3F)nc3ccccc23)cc(OC)c1,118% (inactive)
13,O=C(CSc1nccn1Cc1ccccc1)Nc1nc2ccccc2s1,117% (inactive)
14,CC(CNc1nc2ccccc2c2nc(-c3ccccc3)nn12)c1ccccc1 (stereo not given),121% (inactive)
15,CCN(CC)CCCNc1cc(-c2ccccc2)nc(C)n1,65% (inactive)
16,Cc1cccc(NC(=O)CCNS(=O)(=O)c2cccc3nonc23)c1,44% (active)
17,CCN1CCN(CCCNC(=O)c2ccc3c(c2)sc2nc(-c4ccc(C)cc4)cn23)CC1,26% (active)
18,Cc1cc(C)n(-c2nc3ccccc3nc2Nc2cc(Cl)ccc2C)n1,130% (inactive)
19,COc1ccc2oc(=O)c(-c3cn4c(n3)sc3cc(F)ccc34)cc2c1,76% (inactive)
20,O=C(CSc1nc2c([nH]c3ccccc32)c(=O)n1-c1ccccc1)Nc1cccc(C(F)(F)F)c1,-4% (active)
21,CCOC(=O)C1CCCN(S(=O)(=O)c2ccc3c(c2)N(C)C(=O)CC(=O)N3C)C1 (stereo not given),106% (inactive)
22,COc1ccc(S(=O)(=O)NCc2ccc3c(c2)CCN3C(=O)c2ccc(C)cc2)cc1Cl,112% (inactive)
23,CC1=C(c2ccc(Cl)cc2)S(=O)(=O)N=C1N1CCN(c2cccc(C(F)(F)F)c2)CC1,71% (inactive)

row,Compound,survival
1,Cc1ccc(NC(=O)Cn2c(=O)n(CC(=O)NCCc3ccccc3)c(=O)c3ccccc32)cc1C,67% (inactive)
2,Cc1ccc(CSc2ncc(Cl)c(C(=O)Nc3nc4ccc(C)cc4s3)n2)cc1,53% (inactive)
3,CCc1cccc(NC(=O)C2CCCN(c3ncccn3)C2)c1 (stereo not given),80% (inactive)
4,CC(=O)N1CCOc2cc(S(=O)(=O)NCc3ccccc3Cl)c(Cl)cc21,76% (inactive)
5,COc1ccc(CNC(=O)COCc2cc(-c3ccc4c(c3)OCO4)on2)cc1,94% (inactive)
6,CC(C)(C)C1CCc2c(sc(NC(=O)c3noc4c3CCCC4)c2C#N)C1 (stereo not given),53% (inactive)
7,C/C=C1\NC(=S)N(Cc2ccccc2)C1=O,84% (inactive)
8,COc1ccccc1NC(=O)C1=C(C)Nc2nc(SCc3ccccc3Cl)nn2C1c1ccccn1 (stereo not given),171% (inactive)
9,CC(C)(C)n1cnc2cc(N=Cc3ccccc3O)ccc21,81% (inactive)
10,Cc1ccc(/C=C/C(=O)N2CCC(c3nc4ccccc4o3)CC2)cc1,87% (inactive)
11,Cc1cc(C)cc(C(=O)Nc2c(C(=O)Nc3ccccc3F)oc3ccccc23)c1,80% (inactive)
12,Cc1cc(N2CCCCC2)nc2ccc(NC(=O)/C=C/c3ccccc3Cl)cc12,44% (active)
13,Cc1cc(F)ccc1-n1nnc(C(N)=O)c1C,76% (inactive)
14,CC(NC(=O)CCn1c(=O)c2cccn2c2ccc(F)cc21)c1ccccc1 (stereo not given),59% (inactive)
15,Fc1ccc(Nc2nc(SCc3ccc(Cl)cc3)nc3ccccc23)cc1,92% (inactive)
16,CN(Cc1ccc(F)cc1)S(=O)(=O)c1nnc(NC(=O)c2ccc(F)cc2)s1,81% (inactive)
17,CCOC(=O)c1c(NC(=O)CSc2cn(CCNC(=O)c3ccc(OCC)cc3)c3ccccc23)sc2c1CCCC2,93% (inactive)
18,Cc1sc2c(c1C)c(=O)n(CCc1ccccc1)c(=O)n2Cc1cccc(F)c1,16% (active)
19,COc1ccc(CCNC(=O)CSc2nc3nc(C)c(Cc4ccc(C)cc4)c(C)n3n2)cc1OC,55% (inactive)
20,COc1ccc(S(=O)(=O)N2CCC(c3nc4ccccc4s3)CC2)cc1OC,86% (inactive)
21,Cc1ccc(-c2nnc(SCC(=O)N3CCc4ccccc43)o2)cc1,95% (inactive)
